# Compound activity (PubChem)
# Neddylation inh = inhibitors of human cullin neddylation | TR-FRET cullin neddylation, biochemical | inhibition, % at 25 µM | 360,000 tested, 0.58% active; in the data active means inhibition above about 36%
# Target sequence (P61081 whole entry, looked up): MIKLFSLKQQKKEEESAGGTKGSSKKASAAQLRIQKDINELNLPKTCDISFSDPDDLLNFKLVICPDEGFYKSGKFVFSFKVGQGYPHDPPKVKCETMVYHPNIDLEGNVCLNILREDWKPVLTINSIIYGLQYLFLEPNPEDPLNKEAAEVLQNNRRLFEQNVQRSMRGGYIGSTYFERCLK
# Target sequence (Q13564 whole entry, looked up): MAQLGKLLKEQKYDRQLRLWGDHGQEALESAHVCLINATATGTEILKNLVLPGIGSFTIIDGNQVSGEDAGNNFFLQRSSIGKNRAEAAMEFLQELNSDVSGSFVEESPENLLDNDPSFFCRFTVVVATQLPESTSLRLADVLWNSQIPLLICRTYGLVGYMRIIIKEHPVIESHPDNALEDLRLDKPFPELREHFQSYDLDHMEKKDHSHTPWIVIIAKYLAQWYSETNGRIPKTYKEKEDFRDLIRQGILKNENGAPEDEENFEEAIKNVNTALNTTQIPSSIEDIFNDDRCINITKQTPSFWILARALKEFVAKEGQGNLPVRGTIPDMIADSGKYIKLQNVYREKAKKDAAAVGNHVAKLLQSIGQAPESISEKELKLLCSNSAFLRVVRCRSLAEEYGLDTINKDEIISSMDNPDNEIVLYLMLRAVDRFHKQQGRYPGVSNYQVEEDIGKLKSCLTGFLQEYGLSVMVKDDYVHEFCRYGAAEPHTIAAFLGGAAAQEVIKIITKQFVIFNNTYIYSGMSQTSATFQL
# sPLA2-III inh = Inhibits HGIII-sPLA2 liposome hydrolysis, primary screen | QFRET BODIPY PC-A2 liposome hydrolysis, fluorescence | inhibition, % at 12.2 µM | 370,000 tested, 0.56% active | AID 743126;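 active means inhibition above mean plus 3 SD of compounds lying within the high and low control bounds, cut at about 19% in these data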;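 further: 0% = median of test compound wells and 100% = no enzyme DMSO wells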
# NadD block = blocks S. aureus nicotinate mononucleotide adenylyltransferase; purified NadD enzyme, colorimetric absorbance read-out; inhibition, % at 20 µM; 360,000 tested, 0.78% active; AID 602399; in the data active means inhibition above about 26%
# DAGLB inh = diacylglycerol lipase beta (human) inhibition; HEK293T DAGLB membrane lysate, EnzChek fluorogenic substrate; 340,000 tested, 0.059% active; Q8NCG7; inhibition, % at 5.17 µM; in the data active means inhibition above about 34%;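 further: 0% = enzyme with vehicle and 100% = wells lacking enzyme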
# ARNT TACC3 PPI = disrupts binding between human ARNT and TACC3; Q9Y6A5; AlphaScreen His-ARNT PAS-B/GST-TACC3 binding, luminescence; TACC3 fragment carries E629A point mutation; inhibition, % at 9.99 µM; 390,000 tested, 0.66% active; AID 623870;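 active means mean inhibition of replicates at least 50% and at least half of replicates each reaching 50%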;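 further: 0% = complete ARNT plus TACC3 wells and 100% = ARNT alone without TACC3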
# Active calls of the source: *; / = no result given. This is a sample that favours compounds with a hit; in the whole collection about 2% have one here.
SMILES,Neddylation inh,sPLA2-III inh,NadD block,DAGLB inh,ARNT TACC3 PPI
COc1ccc(Nc2nnc(-c3ccc(C(N)=O)cc3)c3ccccc23)cc1,0,-6,-4,0,51*
CCn1c2ccccc2c2cc(NC(=O)COC(=O)c3ccc(C)cc3)ccc21,/,15,/,/,/
Cc1ccc(S(=O)(=O)Nc2cccc3c2O[C@@H](CN(C)CC2CCCCC2)[C@H](C)CN([C@H](C)CO)C3=O)cc1,/,/,/,/,-3
O=C(NCc1ccco1)c1cnn2c(C(F)F)cc(-c3ccccc3)nc12,/,6,0,2,9
c1cnc(N2CCN(c3nc4ccccc4n4cnnc34)CC2)nc1,1,5,-4,2,49*
C[C@H](CO)N1C[C@H](C)[C@@H](CN(C)C(=O)c2ccc(F)cc2)Oc2cc(C3=CCCCC3)ccc2S1(=O)=O,/,/,/,/,28
CC1(C)Cc2ccccc2C(NNC(=O)c2ccccc2)=N1,-1,-1,-4,-2,-10
CN(C)C(=O)c1cccc(-c2ccc3c(c2)[C@H]2[C@H](CCN2C(=O)c2ccc4c(c2)OCO4)[C@@H](CO)N3)c1,/,/,/,/,25
O=C(N/N=C/c1cc(Br)ccc1O)C(c1ccncc1)N1CCOCC1 (configuration not stated),47*,-9,-2,4,58*
Cc1cccc(C)c1NC(=S)N(CCN(C)C)C(C)c1ccccn1 (configuration not stated),-6,-1,0,0,45*
O=C(NNC(=O)c1ccccc1-c1ccccc1C(=O)O)c1ccccc1,3,1,0,-2,-4
C[C@@H]1CCCCO[C@H](CN(C)C(=O)c2ccccc2)[C@@H](C)CN([C@@H](C)CO)C(=O)c2cc(NC(=O)c3ccccc3)ccc2O1,/,/,/,/,-14
CC1=NN(c2ccc([N+](=O)[O-])cc2)C(=O)C1,-16,/,3,5,45*
COc1ccc(C(=O)Nc2nnc(CC(=O)N/N=C/c3ccc(O)cc3O)s2)cc1,34,-34,34*,-28,/
Cc1ccccc1S(=O)(=O)NCC[C@@H]1CC[C@@H](NC(=O)C2CCCCC2)[C@@H](CO)O1,/,/,/,/,-7
CC=Cc1ccc2n(c1=O)C[C@@H]1[C@@H](CO)[C@H](C(=O)NCC3CC3)N(Cc3cccnc3)[C@H]21 (mixture of isomers),/,/,/,/,-6
CCN(CC)c1ccc(/C=N/N=C(N)N)c(O)c1,23,10,-7,-1,48*
COC(Cc1n[nH]c(=S)n1-c1ccc(Cl)cc1)OC,-2,-2,5,-2,51*
C[C@@H]1CN([C@@H](C)CO)C(=O)c2cc(-c3ccccc3F)cnc2O[C@@H]1CN(C)C(=O)NC1CCCC1,/,/,/,/,0
Brc1ccc(C2Nc3cccc4cccc(c34)N2)cc1,-75,2,5,0,3
CNC[C@H]1Oc2cc(-c3cncnc3)ccc2S(=O)(=O)N([C@H](C)CO)C[C@@H]1C,/,/,/,/,4
Nc1[nH]n2c(=O)c3c(nc2c1N=Nc1ccc(Cl)cc1)CCCC3,-45,10,32*,4,7
O=C(c1ccccc1)N1CCN(c2ccc(N3CCOCC3)nn2)CC1,63*,10,-6,-5,-4
CC(C)NC(=O)Nc1ccc2c(c1)CC(=O)N([C@@H](C)CO)C[C@@H](C)[C@@H](CN(C)C(=O)Nc1ccc(F)cc1)O2,/,/,/,/,-12
CC(C)S(=O)(=O)c1cnc(-c2ccccn2)nc1N,1,-1,-2,1,74*
SMILES,Neddylation inh,sPLA2-III inh,NadD block,DAGLB inh,ARNT TACC3 PPI
Cc1c(N2C(=O)/C(=C\c3cccc4ccccc34)SC2=S)c(=O)n(-c2ccccc2)n1C,-34,-2,42*,0,/
COc1cc(/C=N/NC(=O)c2sc3nc(C)cc(C)c3c2N)ccc1O,42*,-6,-10,/,2
CCOC(=O)C1CCN(C(=O)Nc2ccc3nc(-c4ccco4)c(-c4ccco4)nc3c2)CC1,21,/,66*,5,-5
CNC[C@H]1Oc2c(NC(=O)Nc3ccc4c(c3)OCO4)cccc2C(=O)N([C@H](C)CO)C[C@H]1C,/,/,/,/,-1
COCCn1c(-c2ccc(OC)cc2)cnc1N,16,2,4,-1,45*
COc1ccc(NC(=O)[C@@H]2[C@@H]3C(=O)N(C4CCCCC4)C(=O)[C@@H]3C3c4ccccc4C=CN32)cc1 (some centres not stated),-4,-6,10,2,12*
C/C=C/c1cnc2c(c1)C(=O)N([C@@H](C)CO)C[C@@H](C)[C@@H](CN(C)Cc1ccccc1)O2,/,/,/,/,-9
Cc1ccc(S(=O)(=O)Nc2ccc3c(c2)C(=O)N([C@@H](C)CO)C[C@@H](C)[C@H](CN(C)Cc2ccncc2)OCCCC[C@@H](C)O3)cc1,/,/,/,/,-6
CCc1ccc2oc(-c3ccc(OC)cc3)cc(=Nc3c(C)n(C)n(-c4ccccc4)c3=O)c2c1,45*,-1,4,-12,12
O=C(NCc1cccnc1)C(=O)c1c[nH]c2ccccc12,-2,2,-3,1,-4
CC(=O)NC(C)c1cc(F)c2cccnc2c1O (configuration not stated),-3,4,1,0,74*
CN1CCN(S(=O)(=O)c2ccc3c4c(cccc24)C(=O)N3)CC1,/,16,2,-1,-4
COc1cc(/C=N/Nc2cccc(C)c2)cc(Br)c1O,19,19,26*,-1,2
O=C(NC1CCCN(Cc2ccc(Cl)cc2)C1)c1cnc2ccccn2c1=O (configuration not stated),41*,-3,3,0,4
Cc1cc(-n2c(=S)sc3c(=O)n(-c4ccc(F)cc4)c(SCC(=O)O)nc32)ccc1Cl,-26,-34,-3,6,22*
COCC(=O)Nc1ccc2c(c1)C(=O)N(C)[C@@H]1CC[C@@H](CC(=O)NCc3ccc(OC)cc3)O[C@@H]1CO2,/,/,/,/,-4
Cc1cccc(N2CCN(CC3CCCCC3)CC2)c1C,-1,3,-10,-6,-11
c1ccc(-c2csc(Nc3cccnc3)n2)nc1,-19,1,-4,1,45*
Cc1ccc(-c2nn(-c3ccccc3)cc2/C=C2\SC(=S)N(CC(=O)O)C2=O)cc1,-31,-7,41*,2,3
CCc1ccc2c(c1)C1(NN=C(c3cccc4ccccc34)S1)C(=O)N2 (configuration not stated),2,18,35*,23,32
Cc1cc(F)ccc1S(=O)(=O)Nc1ccccc1C(=O)Nc1ncn[nH]1,/,-17,9,-1,29
CN1C(=O)c2cc(NS(C)(=O)=O)ccc2OC[C@@H]2O[C@@H](CC(=O)NC3CCCCC3)CC[C@H]21,/,/,/,/,-5
N#Cc1cc(-c2ccccc2)oc1/N=C/c1ccccc1O,/,7,3,2,1
Fc1ccc(N2CCN(/C=C/c3nnnn3-c3ccccc3)CC2)cc1,1,2,-4,-1,-2
CCOc1ccc2[nH]c(=O)c(CN(Cc3ccco3)Cc3nnnn3Cc3ccccc3)cc2c1,34,-5,6,4,0
